Test [1] is described as follows: Cell Viability - HUV-EC-C (AID 542).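 Note: cells exposed to compound for 40 hours; % is set by controls: 0 for no effect and ±100 for the full control effect; nearly all actives have a fitted effect of over 35% in size.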 In outline: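 Concentration-dependent ATP loss in HUV-EC-C cells is the measure. Exposure lasts 40 hr at 37 °C; luminescence follows CellTiter-Glo addition, and Hill fits give AC50.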
Test [2] is described as follows: Cell Viability - H-4-II-E (AID 543).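 Note: cells exposed to compound for 40 hours; % is set by controls: 0 for no effect and ±100 for the full control effect; nearly all actives have a fitted effect of over 35% in size.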 The method, boiled down:
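AC50 from Hill-modelled qHTS concentration-response curves. H-4-II-E rat hepatoma cells in complete medium, 40 hr exposure at 37 °C, viability by CellTiter-Glo ATP luminescence.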

The nature of test [3]: Cell Viability - Renal Proximal Tubule (AID 545).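 Note: cells exposed to compound for 40 hours; 0% = DMSO only and -100% = 100 µM tamoxifen; nearly all actives have a fitted effect of over 40% in size.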 The conditions noted are these: renal proximal tubule cells viability; at 91.7 µM (top of the series), primary cells of rat origin unless noted. In outline: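 Viability taken as intracellular ATP (CellTiter-Glo luminescence) after 40 hr, 37 °C compound treatment of primary proximal tubule cells from rat kidney, 1000 cells/well; Hill-equation fits of qHTS concentration-response data gave AC50.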

A short description of test [4]: Cell Viability - Mesenchymal (AID 546).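 Note: cells exposed to compound for 40 hours before reading; 0% = DMSO only and -100% = 100 µM tamoxifen.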 In outline: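 Human renal mesenchymal cells (glomerulus-derived), 1000 cells/well, 5 hr 37 °C pre-incubation; compound 40 hr, 37 °C; CellTiter-Glo, 20 min RT; luminescence; AC50 via Hill equation.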
Test [5] addresses Glucocorticoid receptor (Homo sapiens) (UniProt P04150). Briefly: qHTS assay for small molecule antagonists of glucocorticoid receptor signaling (AID 588533; active = well fitted inhibition curve with a large enough effect in the signal ratio, with a control signal flat, not every such curve was filed as active; the % refers to the signal ratio; note: % is set by controls: 0 for no effect and ±100 for the full control effect). The method, boiled down: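 Antagonist-mode qHTS: compound titrations added to GRE-bla HeLa cells, then dexamethasone 2 nM final; 18 h, 37 C. CCF4 FRET fluorescence normalized to dexamethasone and DMSO; IC50 from Hill fit.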

Test [6] has as its target Peroxisome proliferator-activated receptor gamma (Homo sapiens) (UniProt P37231). Briefly: qHTS assay for small molecule agonists of peroxisome proliferator-activated receptor gamma signaling (AID 588536; active = well fitted curve in the direction sought with a large enough effect in the signal ratio, with a control signal flat, not every such curve was filed as active; the % refers to the signal ratio). The method, boiled down: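 Using GeneBLAzer HEK293 cells, response was quantified by CCF4 fluorescence and normalized between basal DMSO (0%) and rosiglitazone 2 uM (100%); curves yielded half-maximal stimulation concentration and efficacy.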
In general terms: qHTS replaces the single test concentration by a dilution series.

For test [7], the target named is Vitamin D3 receptor (Homo sapiens) (UniProt P11473). Briefly: qHTS assay for small molecule antagonists of vitamin D receptor signaling (AID 588541; calls by dose curve;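 note: receptor activated by calcitriol during compound treatment; % is set by controls: 0 for no effect and ±100 for the full control effect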). In outline:
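VDR-UAS-bla HEK293T cells in 2% charcoal-stripped FBS were stimulated with 1-alpha,25-dihydroxyvitamin D3 (3 nM final) plus compound for 16 h at 37 C. The beta-lactamase CCF4 readout was normalized to 50 nM agonist and DMSO, and Hill fits gave IC50.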

Test [8] shares this target. The test is described as follows: qHTS assay for small molecule agonists of vitamin D receptor signaling (AID 588543; calls by dose curve). The method, boiled down:
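Agonist-mode beta-lactamase reporter: HEK293T VDR-UAS-bla cells in charcoal-stripped 2% FBS, compound series 16 h 37 C, CCF4 2 h RT. EC50 from Hill fit, scaled against DMSO and 50 nM calcitriol control.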

Test [9] can be described thus: qHTS assay for small molecule agonists of retinoid X receptor alpha signaling (AID 588544; calls by dose curve). The settings on record: HEK293T RXRa-UAS-bla, beta-lactamase reporter, 18 h; 530 nm emission.
Test [10] deals with Retinoic acid receptor RXR-alpha (Homo sapiens) (UniProt P19793). The test is described as above.
In test [11] the target is Thyroid hormone receptor beta (Homo sapiens) (UniProt P10828). The test is described as follows: qHTS assay for small molecule agonists of thyroid hormone receptor beta signaling (AID 588545; calls by dose curve;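 note: 0% = DMSO only and 100% = 10 nM T3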). The method, boiled down:
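Compounds were tested as agonists in TR-UAS-bla-GripTite HEK 293 cells. After 18 hrs at 37 C, CCF4 substrate was added and fluorescence read after 2 hrs at room temperature.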

Test [12] can be described thus: qHTS assay for small molecule antagonists of retinoid X receptor alpha signaling (AID 588546; active = well fitted inhibition curve with a large enough effect in the signal ratio, with a control signal flat, not every such curve was filed as active; the % refers to the signal ratio;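 note: cells stimulated with 9-cis-retinoic acid as agonist; % is set by controls: 0 for no effect and ±100 for the full control effect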). The settings on record: HEK293T RXRa-UAS-bla, beta-lactamase ratio, antagonist mode; measured here: W530 green channel, cytotoxicity proxy. The method, boiled down: (§1)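 Beta-lactamase reporter inhibition, read as CCF4 fluorescence ratio (ex 405, em 460/530 nm) after 2 h at RT. HEK293T UAS-bla cells, 2500/well, were stimulated with 9-cis-RA at 500 or 100 nM final alongside test compound for 18 h at 37 C.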

The target in test [13] is Retinoic acid receptor RXR-alpha (Homo sapiens) (UniProt P19793). The test is described as above. The settings on record: HEK293T RXRa-UAS-bla, beta-lactamase ratio, antagonist mode. In outline: as §1
Test [14] deals with Thyroid hormone receptor beta (Homo sapiens) (UniProt P10828). Briefly: qHTS assay for small molecule antagonists of thyroid hormone receptor beta signaling (AID 588547; active = well fitted inhibition curve with a large enough effect in the signal ratio, with a control signal flat, not every such curve was filed as active; the % refers to the signal ratio;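 note: cells stimulated with 0.4 nM T3 agonist during compound exposure; % is set by controls: 0 for no effect and ±100 for the full control effect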). The settings on record: TR-UAS-bla HEK293, beta-lactamase ratio, antagonist mode, 18 h. In outline:
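TR-UAS-bla GripTite HEK293 cells in 2% charcoal/dextran FBS medium; compounds 0.59 nM to 92 uM with T3 at 0.4nM final, 18 h at 37 C. Beta-lactamase read by CCF4 fluorescence (460/530 nm); Hill fits gave IC50 and efficacy.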

Test [15] can be described thus: qHTS assay for small molecule activators of the p53 signaling pathway (AID 651743; active = well fitted activation curve with a large enough effect in the signal ratio, not every such curve was filed as active; the % refers to the signal ratio; note: % of control where 0% means no effect). The conditions noted are these: HCT-116 p53RE-bla, beta-lactamase FRET ratio, 16 h; activation: stronger effect = higher value. In outline:
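Reporter: beta-lactamase driven by p53 response elements, stably integrated in HCT-116 cells. Cells seeded at 4,000/well, 5 h preincubation, compound (DMSO) 16 h at 37 C; B/G FRET substrate 2 h RT; fluorescence intensity read.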

A short description of test [16]: qHTS assay for small molecule activators of the nuclear factor-kappa B (NF-kB) signaling pathway (AID 651749; active = well fitted activation curve with a large enough effect in the signal ratio; the % refers to the signal ratio; note: % of control where 0% means no effect). The conditions noted are these: NF-kB-bla ME-180 cells, beta-lactamase FRET ratio, 16 h; activation: stronger effect = higher value. The method, boiled down:
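NF-kB-bla ME-180 cells, 2,000/well; 23 nL compound or DMSO pinned; 16 hr, 37C/5% CO2; beta-lactamase FRET read-out.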

Test [17] has as its target Tumor necrosis factor (Homo sapiens) (UniProt P01375). Briefly: qHTS assay to identify small molecules that stimulate Tumor Necrosis Factor-alpha (TNF-alpha) secretion (AID 651757; active = well fitted curve in the direction sought with a large enough effect in the signal ratio; the % refers to the signal ratio; note: 0% is about no effect). In outline:
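Using 3000 THP-1 cells per well, compounds and controls were applied for 17 hrs at 37 C. Detection followed with two labeled anti-TNF-alpha antibodies (cryptate donor, XL665 acceptor) for 3 hr at room temperature, measured by TR-FRET.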

Test [18] has as its target Peroxisome proliferator-activated receptor alpha (Homo sapiens) (UniProt Q07869). The test is described as follows: qHTS assay for small molecule agonists of the peroxisome proliferator-activated receptor alpha (PPARalpha) signaling pathway (AID 651778). Note: % of control where 0% means no effect. The settings on record: PathHunter PPARalpha complementation, chemiluminescence, 6 h; stronger effect = higher value. In outline: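 Enzyme-fragment complementation assay in which ligand-bound PPARalpha translocates and forms an active enzyme that generates chemiluminescence. Cells were plated overnight, exposed to compound for 6 hr at 37 C, and then given detection reagent for 60 min at room temperature.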

For test [19], the target named is Nuclear receptor ROR-gamma (Homo sapiens) (UniProt P51449). Briefly: qHTS assay for small molecule antagonists of the retinoid-related orphan receptor gamma (ROR-gamma) signaling pathway (AID 651802).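 Note: CHO cells with doxycycline-induced ROR-gamma expression; luciferase reporter luminescence driven by ROR response element; % is set by controls: 0 for no effect and ±100 for the full control effect; nearly all actives have a fitted effect of over 60% in size.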 The method, boiled down:
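Doxycycline-induced reporter activity in engineered CHO cells (TET-inducible ROR, RORE-LUC) was measured by luminescence after 16hr compound exposure at 37C.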

The target of test [20] is Nuclear receptor subfamily 1 group I member 2 (Rattus norvegicus) (UniProt Q9R1A7). Briefly: qHTS assay for small molecule activators of the rat pregnane X receptor (rPXR) signaling pathway (AID 651751; call rule not given here; note: 0% is about no effect). The settings on record: rPXR reporter cells, luciferase (One-Glo), 24 h.

“And” between values parts separate entries of the source, which are not always exact repeats. Equal values may be shown once. Records with an inconclusive call do not appear. The source made the active and inactive calls. Unless noted, calls come from the whole dose curve; as a rule, active = well fitted curve in the direction sought with a large enough effect; inconclusive = small, poorly fitted or top-dose-only effect, or another doubt; inactive = no such curve, though single readings can be large; an effect the other way counts as inactive or inconclusive.

Results on two molecules are retold here after PubChem BioAssay (NCATS).

Thyroid hormone receptor beta (Homo sapiens), sequence (P10828 whole entry, looked up): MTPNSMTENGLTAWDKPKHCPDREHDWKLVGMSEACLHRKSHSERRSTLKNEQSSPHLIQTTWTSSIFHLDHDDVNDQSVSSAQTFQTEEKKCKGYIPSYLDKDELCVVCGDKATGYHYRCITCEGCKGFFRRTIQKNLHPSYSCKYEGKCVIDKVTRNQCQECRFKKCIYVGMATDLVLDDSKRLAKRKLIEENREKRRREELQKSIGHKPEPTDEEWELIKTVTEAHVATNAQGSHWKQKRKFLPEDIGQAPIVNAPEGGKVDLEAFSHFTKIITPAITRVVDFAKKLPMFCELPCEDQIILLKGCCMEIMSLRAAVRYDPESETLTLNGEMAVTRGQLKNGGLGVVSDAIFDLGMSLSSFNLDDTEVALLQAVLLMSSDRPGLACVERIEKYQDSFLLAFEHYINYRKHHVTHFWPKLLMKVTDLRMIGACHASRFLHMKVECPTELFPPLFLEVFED
Vitamin D3 receptor (Homo sapiens), sequence (P11473 whole entry, looked up): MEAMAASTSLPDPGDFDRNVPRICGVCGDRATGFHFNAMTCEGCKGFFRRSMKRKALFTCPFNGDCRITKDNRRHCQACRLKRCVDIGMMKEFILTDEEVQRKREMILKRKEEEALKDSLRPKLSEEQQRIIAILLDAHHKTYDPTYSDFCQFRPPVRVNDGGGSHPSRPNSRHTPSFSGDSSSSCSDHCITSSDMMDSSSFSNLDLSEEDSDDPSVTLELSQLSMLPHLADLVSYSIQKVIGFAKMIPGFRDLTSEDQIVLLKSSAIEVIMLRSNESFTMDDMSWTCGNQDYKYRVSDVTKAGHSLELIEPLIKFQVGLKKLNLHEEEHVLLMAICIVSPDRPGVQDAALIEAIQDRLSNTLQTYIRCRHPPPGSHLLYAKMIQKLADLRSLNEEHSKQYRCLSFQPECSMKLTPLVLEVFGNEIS
Nuclear receptor subfamily 1 group I member 2 (Rattus norvegicus), sequence (Q9R1A7 whole entry, looked up): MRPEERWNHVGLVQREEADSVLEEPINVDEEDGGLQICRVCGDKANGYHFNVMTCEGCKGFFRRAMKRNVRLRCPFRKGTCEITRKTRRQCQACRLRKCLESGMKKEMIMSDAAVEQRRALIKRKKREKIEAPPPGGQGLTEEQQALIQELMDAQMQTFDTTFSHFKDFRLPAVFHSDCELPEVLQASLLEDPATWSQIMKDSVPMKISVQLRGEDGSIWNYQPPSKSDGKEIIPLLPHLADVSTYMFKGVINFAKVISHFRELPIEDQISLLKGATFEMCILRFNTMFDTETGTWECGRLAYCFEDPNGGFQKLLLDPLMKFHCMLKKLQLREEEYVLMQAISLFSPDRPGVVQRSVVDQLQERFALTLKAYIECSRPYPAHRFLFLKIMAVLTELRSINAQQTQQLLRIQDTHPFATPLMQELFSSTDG
Peroxisome proliferator-activated receptor alpha (Homo sapiens), sequence (Q07869 whole entry, looked up, the tested form may be a part): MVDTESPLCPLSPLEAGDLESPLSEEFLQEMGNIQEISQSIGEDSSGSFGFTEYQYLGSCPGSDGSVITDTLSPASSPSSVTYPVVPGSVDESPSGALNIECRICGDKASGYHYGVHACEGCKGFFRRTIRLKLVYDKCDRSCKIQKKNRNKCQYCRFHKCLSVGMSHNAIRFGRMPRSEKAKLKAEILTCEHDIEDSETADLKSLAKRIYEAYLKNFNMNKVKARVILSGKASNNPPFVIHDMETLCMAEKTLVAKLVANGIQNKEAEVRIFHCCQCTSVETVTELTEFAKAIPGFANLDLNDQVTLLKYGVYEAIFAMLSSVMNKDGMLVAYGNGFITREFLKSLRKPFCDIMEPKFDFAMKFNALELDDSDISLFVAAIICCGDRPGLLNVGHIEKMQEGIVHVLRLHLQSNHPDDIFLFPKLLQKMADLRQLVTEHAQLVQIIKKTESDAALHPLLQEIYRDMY
Retinoic acid receptor RXR-alpha (Homo sapiens), sequence (P19793 whole entry, looked up): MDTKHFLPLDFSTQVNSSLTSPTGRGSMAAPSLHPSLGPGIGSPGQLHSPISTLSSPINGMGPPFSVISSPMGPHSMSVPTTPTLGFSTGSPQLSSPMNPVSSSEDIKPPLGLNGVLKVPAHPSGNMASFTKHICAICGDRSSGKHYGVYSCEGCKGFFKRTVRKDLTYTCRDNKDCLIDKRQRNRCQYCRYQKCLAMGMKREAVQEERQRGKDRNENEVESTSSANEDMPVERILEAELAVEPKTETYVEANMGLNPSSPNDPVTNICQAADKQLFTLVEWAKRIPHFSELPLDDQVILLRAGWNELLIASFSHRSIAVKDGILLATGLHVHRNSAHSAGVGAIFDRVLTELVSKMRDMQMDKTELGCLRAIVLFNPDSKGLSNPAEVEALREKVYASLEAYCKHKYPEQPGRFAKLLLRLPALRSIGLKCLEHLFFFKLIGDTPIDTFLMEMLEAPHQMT
Peroxisome proliferator-activated receptor gamma (Homo sapiens), sequence (P37231 whole entry, looked up): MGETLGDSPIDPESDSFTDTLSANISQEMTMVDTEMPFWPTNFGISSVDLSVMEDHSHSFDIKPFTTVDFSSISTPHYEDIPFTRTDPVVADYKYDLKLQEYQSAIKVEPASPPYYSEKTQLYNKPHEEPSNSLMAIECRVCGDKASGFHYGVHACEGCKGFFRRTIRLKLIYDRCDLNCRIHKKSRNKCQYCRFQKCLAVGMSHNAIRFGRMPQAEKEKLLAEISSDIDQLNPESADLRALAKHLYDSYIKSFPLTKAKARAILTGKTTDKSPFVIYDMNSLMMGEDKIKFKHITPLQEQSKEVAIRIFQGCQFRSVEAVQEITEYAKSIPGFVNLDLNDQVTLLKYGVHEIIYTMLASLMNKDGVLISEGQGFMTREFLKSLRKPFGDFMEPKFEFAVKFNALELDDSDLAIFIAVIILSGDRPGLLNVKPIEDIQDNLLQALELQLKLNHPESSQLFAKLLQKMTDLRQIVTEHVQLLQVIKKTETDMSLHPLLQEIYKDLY
Tumor necrosis factor (Homo sapiens), sequence (P01375 whole entry, looked up): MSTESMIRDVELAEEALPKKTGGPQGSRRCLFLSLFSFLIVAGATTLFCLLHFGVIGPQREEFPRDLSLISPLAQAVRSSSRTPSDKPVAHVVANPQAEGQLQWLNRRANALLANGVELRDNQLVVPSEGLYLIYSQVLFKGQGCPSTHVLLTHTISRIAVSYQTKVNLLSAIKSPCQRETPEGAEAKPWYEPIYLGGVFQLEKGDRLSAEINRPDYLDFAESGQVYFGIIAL
Glucocorticoid receptor (Homo sapiens), sequence (P04150 whole entry, looked up): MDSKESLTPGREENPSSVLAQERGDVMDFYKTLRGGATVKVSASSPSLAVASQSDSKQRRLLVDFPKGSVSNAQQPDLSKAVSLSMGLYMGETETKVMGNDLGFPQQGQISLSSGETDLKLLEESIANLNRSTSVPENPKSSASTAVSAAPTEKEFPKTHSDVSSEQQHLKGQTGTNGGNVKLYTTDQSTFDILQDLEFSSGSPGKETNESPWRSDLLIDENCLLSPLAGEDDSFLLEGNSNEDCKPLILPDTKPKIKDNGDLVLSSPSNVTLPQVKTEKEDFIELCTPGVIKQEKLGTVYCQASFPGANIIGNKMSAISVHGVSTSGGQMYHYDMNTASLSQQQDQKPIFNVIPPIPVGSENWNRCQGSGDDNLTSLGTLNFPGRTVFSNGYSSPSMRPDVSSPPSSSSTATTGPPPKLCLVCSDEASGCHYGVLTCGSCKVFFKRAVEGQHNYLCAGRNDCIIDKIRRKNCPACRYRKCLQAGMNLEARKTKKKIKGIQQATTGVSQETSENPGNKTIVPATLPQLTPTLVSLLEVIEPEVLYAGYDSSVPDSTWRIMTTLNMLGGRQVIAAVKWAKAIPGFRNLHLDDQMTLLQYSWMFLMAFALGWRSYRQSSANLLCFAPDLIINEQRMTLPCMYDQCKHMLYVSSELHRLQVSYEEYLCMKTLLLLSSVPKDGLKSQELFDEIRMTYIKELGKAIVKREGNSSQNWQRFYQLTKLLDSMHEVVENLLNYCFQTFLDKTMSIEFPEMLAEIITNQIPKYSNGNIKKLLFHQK
Nuclear receptor ROR-gamma (Homo sapiens), sequence (P51449 whole entry, looked up): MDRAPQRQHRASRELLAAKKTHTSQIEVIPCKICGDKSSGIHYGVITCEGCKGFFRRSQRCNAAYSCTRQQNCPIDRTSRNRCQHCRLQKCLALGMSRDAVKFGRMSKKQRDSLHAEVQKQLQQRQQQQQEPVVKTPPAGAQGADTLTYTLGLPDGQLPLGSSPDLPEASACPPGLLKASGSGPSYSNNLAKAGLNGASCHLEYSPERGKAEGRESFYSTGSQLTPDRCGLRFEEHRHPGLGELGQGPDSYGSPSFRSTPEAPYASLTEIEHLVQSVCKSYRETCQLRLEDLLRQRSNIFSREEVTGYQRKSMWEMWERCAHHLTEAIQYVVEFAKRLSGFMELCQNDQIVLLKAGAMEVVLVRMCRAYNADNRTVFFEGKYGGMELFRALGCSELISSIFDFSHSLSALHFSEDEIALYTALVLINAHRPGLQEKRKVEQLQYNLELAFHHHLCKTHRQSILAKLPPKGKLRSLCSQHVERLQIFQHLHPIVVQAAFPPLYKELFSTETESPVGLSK

Regarding `C=CCc1ccc2c(c1)OCO2`, the Potency result in [1], in test [2], in [5], in test [10] and in [19] was “inactive” throughout. Further, in test [3], the activity change, negative = cytotoxicity is 1.52% [at 91.7 µM] (inactive). The result in test [4], in test [6], in [7], in test [8], in test [11] and in test [17] was inactive. For the same molecule, the max response was 1.6% in test [9]; -5.37% in test [12]; 33.4% (inactive) in test [13]; -3.48% (inactive) in test [18]; 3.14% (inactive) in test [20]. In [14], the activity change % (negative = inhibition) was -3.5% (inactive). Besides, the activation was -1.35% (inactive) in test [15] and -0.401% (inactive) in [16].
`c1ccc(N=Nc2ccccc2)cc1`: the Potency result in [1], in test [2], in test [5], in test [10] and in test [19] was “inactive” in each case. Also, the activity change, negative = cytotoxicity in [3] is -6.36% (inactive). In addition, the outcome in test [4], in [6], in test [7], in [8], in [11] and in test [17] was inactive. The max response in test [9] is 8.95% and -1.18%; in test [12], -17.4% and -6.96%; in test [13] it was -1.15% (inactive) and 2.93% (inactive); in test [18] it was -0.415% (inactive) and -1.69% (inactive); in [20], -2.25% (inactive) and 1.3% (inactive). In addition, in test [14], the activity change % (negative = inhibition) is 5.03% (inactive) and -8.04% (inactive). For the same molecule, the activation in test [15] was -2.32% (inactive) and -5.83% (inactive); in [16] it was -0.765% (inactive) and -3.19% (inactive).
